The record followed here is article PMC4552634, “A New Set of Chemical Starting Points with Plasmodium falciparum Transmission-Blocking Potential for Antimalarial Drug Discovery” (PLoS ONE, 2015).

SMILES strings stand for the structures. Hit rate of the full screen: of about 13,000 compounds, about 3,200 (25%) showed an effect of 50% or more. The list shows a part of the results.

This test relates to P. falciparum stage V gametocytes. On the set-up: BacTiter-Glo ATP luminescence viability of purified stage V gametocytes in 384-well plates, per cent inhibition versus DMSO. The settings on record: 48 h, 5 µM; inhibitor.
Consider `Cc1cccn2c(=O)c3cc(C(=O)NC4CCCCC4)c(=N)n(CCCn4ccnc4)c3nc12` [TCMDC-125136], for which the % Inhibition – broadly, the drop in the measured response relative to a control, in per cent – is on record as 14.71%.

Turning to `Cc1cc2nc(-c3ccc(C(=O)NCc4cccc(F)c4)cc3)[nH]c2cc1C` [TCMDC-140432], the “% Inhibition” value is -28.29%.

Take `CN(C1CCC(NC(=O)/C=C/c2ccccc2)CC1)C1CC2(CCN(C(=O)OC(C)(C)C)CC2)c2ccccc21` (stereo not drawn) [TCMDC-132880]: the “% Inhibition” value was 63.78%.

Take `CC(C)(C)c1ccc(N2C(N)=NC(N)=NC2(C)C)cc1Cl` [TCMDC-137710]: the “% Inhibition” value is given as 44.95%.

In the case of `O=C(Cc1cnc[nH]1)Nc1ccc(-c2cccc(-c3nc4ccc(C(F)(F)F)cc4[nH]3)c2)cc1` [TCMDC-136949], the “% Inhibition” value is recorded as 9.618%.

For `CCCCc1ccc(CCNCCCCCCNCCc2ccc(O)c(O)c2)cc1` [TCMDC-131281], the “% Inhibition” value was found to be 122.8%.

Consider `Cc1cccc(OCCCCON2C(N)=NC(N)=NC2(C)C)c1C` [TCMDC-131662], for which the “% Inhibition” value is reported as 9.727%.

Consider `CN(C)c1ccc(/C=C2\S/C(=N\c3ccccc3)N(c3ccccc3)C2=O)cc1[N+](=O)[O-]` [TCMDC-124086], for which the “% Inhibition” value is reported as -8.825%.

`CC(C)(C)c1cc(C(=O)N2CCN(c3ncccc3C(F)(F)F)CC2)n(Cc2ccccc2)n1` [TCMDC-134142]: the “% Inhibition” value is 2.354%.

`CS(=O)(=O)N1CC2(CCN(CCC(NC(=O)NCc3ccc(Cl)c(Cl)c3)c3ccc(Cl)c(Cl)c3)CC2)c2ccccc21` (stereo not drawn) [TCMDC-141769]: the “% Inhibition” value stood at -4.824%.

With `Cc1ccc(NC(=O)c2cccc(C#N)c2)cc1-c1ccc(C(=O)Nc2ccncc2)cc1` [TCMDC-133697], the “% Inhibition” value is on record as -8.671%.

`NCC1(c2nc(-c3ccc(Cl)c(O)c3)c(-c3ccncc3)[nH]2)CCCCC1` [TCMDC-141154]: the “% Inhibition” value worked out at 57.41%.

For `COc1cc(Nc2nccc(Nc3ccc4c(C)[nH]nc4c3)n2)cc2ccccc12` [TCMDC-138587], the “% Inhibition” value worked out at -18.63%.

Consider `O=[N+]([O-])c1ccc2nc(Nc3ccc(Cl)c(Cl)c3)c(Nc3ccc(Cl)c(Cl)c3)nc2c1` [TCMDC-125794], for which the “% Inhibition” value was determined as 113.6%.

With `CC(C)c1ccc2oc(-c3ccc(NC(=O)c4ccc([N+](=O)[O-])o4)cc3)nc2c1` [TCMDC-124010], the “% Inhibition” value is given as 79.92%.

As for `Cc1cc2nc(-c3ccc(C(=O)NCCCc4ccccc4)cc3)[nH]c2cc1C` [TCMDC-140429], the “% Inhibition” value is on record as -39.85%.

Turning to `CCN(CCCN1CCCCC1)c1cc(C)nc(Nc2cccc(OC(F)(F)F)c2)n1` [TCMDC-132429], the “% Inhibition” value was -20.04%.

As for `CN1CCN(c2ccc(Cl)cc2NC(=O)C2COc3ccccc3O2)CC1` (stereo not drawn) [TCMDC-124321], the “% Inhibition” value is 9.444%.

Turning to `COC(=O)c1c(C#N)c(OC)cc(O)c1CSC[C@@H](CN1CCCCC1)Nc1nc(-c2ccc([N+](=O)[O-])cc2)cs1` [TCMDC-138652], the “% Inhibition” value was -4.34%.

In the case of `CN(C)CCC1CCN(CCS(=O)(=O)c2cccc(Nc3ccc(-c4cccc(F)c4)cn3)c2)CC1` [TCMDC-134375], the “% Inhibition” value is given as 43.14%.

In the case of `Clc1ccc(Cc2nc3ccccc3[nH]2)cc1Cl` [TCMDC-125878], the “% Inhibition” value is -7.507%.

For the compound `O=C(Nc1cccc(-c2cccc(-c3nc4ccc(F)cc4[nH]3)c2)c1)Nc1ccc2c(c1)OCO2` [TCMDC-133165], the “% Inhibition” value is 6.84%.

Turning to `O=c1cc(NCCCNC2CCOc3c(I)cc(Cl)cc32)[nH]c2ccccc12` (stereo not drawn) [TCMDC-139489], the “% Inhibition” value is reported as -10.52%.

For `Cc1cccc(-n2nc(C)c3c2NC(=O)CC3C(=O)c2ccc(Cl)s2)c1` (stereo not drawn) [TCMDC-124735], the “% Inhibition” value is recorded as 9.48%.

As to `CCOc1ccc(CN(CCc2ccc3c(c2)OCO3)Cc2cc(OC)ccc2O)cc1` [TCMDC-125607], the “% Inhibition” value is reported as 58.7%.

On to `O=C(Nc1cccc(-c2nn3ncccc3c2-c2ccnc(Nc3cccnc3)n2)c1)c1c(F)cccc1F` [TCMDC-135635], for which the “% Inhibition” value turned out to be 0.1379%.

Regarding `c1ccc2c(NCCc3c[nH]cn3)c3ccccc3nc2c1` [TCMDC-124424], the “% Inhibition” value is on record as 5.484%.

Regarding `Cc1nc(-c2ccc(C#N)cc2)sc1C(=O)NCCCCN1CCC(c2ccc3c(c2OCCO)CCCC3)CC1` [TCMDC-138879], the “% Inhibition” value is given as 11.85%.

With `CC(C)(C)c1ccc(NC(=O)c2cccc(CN3CCCN(Cc4cccc(C#N)c4)CC3)c2)cc1` [TCMDC-135981], the “% Inhibition” value amounted to -19.29%.

In the case of `COc1ccc(CN2CCCN(Cc3cccc(C(=O)Nc4ccc(C(C)(C)C)cc4)c3)CC2)cc1` [TCMDC-135986], the “% Inhibition” value was 5.589%.

As for `Cc1cc(NCCc2ccccc2)nc(NC(=NCC(=O)OC(C)(C)C)Nc2ccc(C(F)(F)F)cc2)n1` [TCMDC-138520], the “% Inhibition” value is given as -13.38%.

With `O=C(/C=C/c1ccc(Cl)c(Cl)c1)NCCCCCCN1CCN(C(=O)Nc2cc(F)cc(F)c2)CC1` [TCMDC-135832], the “% Inhibition” value is -49.78%.

For `O=C(Nc1ccc(-c2cccc(-c3nc4ccccc4[nH]3)c2)cc1)Nc1ccsc1` [TCMDC-133220], the “% Inhibition” value worked out at 7.696%.

In the case of `Cc1nc(-c2ccc3c(c2)CCN(CCC2CCC(NC(=O)c4cc5cccc(Cl)c5[nH]4)CC2)CC3)no1` (stereo not drawn) [TCMDC-140071], the “% Inhibition” value is -33.37%.

For the compound `Cc1c(C)c2c(c(C)c1O)CC[C@@](C)(C(=O)N1CCC(CCN3CCC(c4c[nH]c5ccccc45)CC3)CC1)O2` [TCMDC-139898], the “% Inhibition” value turned out to be 69.88%.

In the case of `O=C(CCCCCNC(=O)c1ccc(O)c(-c2ccc(Cl)c(Cl)c2)c1)NCCN1CCCC1` [TCMDC-140826], the “% Inhibition” value is -20.01%.

On to `Nc1nc2c(c(=O)[nH]1)-c1cccc(Br)c1CC2` [TCMDC-137755], for which the “% Inhibition” value is recorded as -6.306%.

Regarding `Cn1c(NC(=O)C2CCC(CNC(=O)c3ccc(O)c(-c4ccc(Cl)c(Cl)c4)c3)CC2)nc2ccccc21` (stereo not drawn) [TCMDC-140897], the “% Inhibition” value is recorded as 13.96%.

Consider `O=C(/C=C/c1ccc(Cl)c(Cl)c1)NCCCCCN1CCCN(C(=O)Nc2ccc(Cl)c(C(F)(F)F)c2)CC1` [TCMDC-135762], for which the “% Inhibition” value is -47.47%.

On to `Cc1cc(OCCCN=C(N)c2ccc3ccccc3c2)c(C(C)C)cc1Cl` [TCMDC-137527], for which the “% Inhibition” value was 57.09%.

Regarding `O=C(Nc1cccc(-c2ccc(NCCCN3CCCC3)nc2)c1)c1ccccc1` [TCMDC-134145], the “% Inhibition” value is listed as 39.43%.

`N#Cc1cncc(-c2nc3c(N4CCC(Cc5ccccc5)CC4)cccc3n2CCNCc2ccccc2)c1` [TCMDC-133546]: the “% Inhibition” value is recorded as 51.69%.

For `CN1CCCN(Cc2ccc(-c3cccc(NC(=O)c4ccc(Cl)cc4)c3)cc2)CC1` [TCMDC-132628], the “% Inhibition” value was 20.29%.

For the compound `CC(C)NCc1cccc(-c2ccc(NC(=O)c3cccc(C#N)c3)cc2)c1` [TCMDC-132672], the “% Inhibition” value is -57.78%.

As for `Cn1nccc1C(=O)NCCNCc1ccc(-c2ccc(-c3nc4cc(C(F)(F)F)ccc4[nH]3)s2)cc1.O=C(O)C(F)(F)F` [TCMDC-133018], the “% Inhibition” value is given as -29.18%.

Consider `Cc1ccc(NC(=O)c2cc([N+](=O)[O-])ccc2NCc2cccnc2)cc1Cl` [TCMDC-124571], for which the “% Inhibition” value is recorded as 7.674%.

With `COC(=O)c1ccc2nc(-c3ccc(/C=C/C(=O)NC4CCN(Cc5ccccc5)CC4)cc3)[nH]c2c1` [TCMDC-140446], the “% Inhibition” value is listed as 84.95%.

For `COc1ccc(OC)c(Cc2cnc3nc(N)[nH]c(=O)c3c2C)c1` [TCMDC-138103], the “% Inhibition” value turned out to be 16.49%.

On to `CCN(CC)C(C)(C)CN(Cc1ccc(-c2ccc(C(F)(F)F)cc2)cc1)C(=O)Cn1c(CCc2cccc(F)c2F)nc(=O)c2ccccc21` [TCMDC-141049], for which the “% Inhibition” value amounted to 64.05%.

Turning to `CCOC(=O)c1c(C)n(-c2ccccc2)c2ccc(OC(=O)COc3ccc(Cl)cc3Cl)cc12` [TCMDC-124380], the “% Inhibition” value is recorded as -46.8%.

Turning to `CN1CCC(C(=O)Nc2cccc(-c3ccc(-c4nc5ccc(C(F)(F)F)cc5[nH]4)cc3)c2)CC1` [TCMDC-132190], the “% Inhibition” value is 21.59%.

As for `COc1ccccc1Oc1c(N(C)S(=O)(=O)c2ccc(C(C)C)cc2)nc(C(F)(F)F)nc1N(C)S(=O)(=O)c1ccc(C(C)C)cc1` [TCMDC-132001], the “% Inhibition” value turned out to be 61.81%.

Take `CCOc1c(Br)cc(Cl)cc1CNCCCNc1nc2ccccc2[nH]1` [TCMDC-140106]: the “% Inhibition” value stood at 5.667%.

In the case of `Cc1noc(C)c1-c1ccc2c(Nc3ccccc3C(C)(C)C)c(C(=O)NCc3cccc4ccccc34)cnc2c1.Cl` [TCMDC-136375], the “% Inhibition” value is on record as -44.64%.

As to `Cc1ccccc1OCC(O)CN1CCC(C2CCN(CC(O)COc3ccccc3C)CC2)CC1` (stereo not drawn) [TCMDC-131841], the “% Inhibition” value is reported as 97.67%.

Turning to `Cc1cc(Cc2ccc(S(=O)(=O)c3cc4c(cc3O)CCN(C)CC4)cc2)ccc1Cl` [TCMDC-135485], the “% Inhibition” value is reported as 17.27%.

For `CCN1CCN(c2cc(C)c3cc(NC(=O)c4cc(OC)cc(OC)c4)ccc3n2)CC1` [TCMDC-125575], the “% Inhibition” value is on record as -6.076%.

With `COc1cccc(-c2cc(C(=O)Nc3ccc4nc(-c5ccccc5)[nH]c4c3)[nH]n2)c1` [TCMDC-134319], the “% Inhibition” value turned out to be 8.642%.

With `CCCc1cn2c3c(cc(C(=O)N[C@@H](Cc4ccccc4)[C@H](O)CNC4CCCCC4)cc13)N(CC)S(=O)(=O)CC2` [TCMDC-135773], the “% Inhibition” value was 81.38%.

On to `CCOCCCn1c(=N)c(C(=O)NCc2ccc(F)cc2)cc2c(=O)n3cccc(C)c3nc21` [TCMDC-125407], for which the “% Inhibition” value is 36.21%.

Consider `Cc1ncc(CN2CCC(C(=O)Nc3ccc(-c4nc5ccccc5o4)cc3)CC2)s1` [TCMDC-124675], for which the “% Inhibition” value is 0.01985%.

Turning to `CCc1ccnc2c(N3CCCC3=O)cc(C(=O)N[C@@H](Cc3ccccc3)[C@H](O)CNC3CCOCC3)cc12` [TCMDC-135882], the “% Inhibition” value is on record as -3.363%.

Regarding `CN1CCC(c2cc3c(cc2Br)CCN3C(=O)Nc2ccc(-c3ccncc3)c(Cl)c2)CC1` [TCMDC-139228], the “% Inhibition” value is 3.26%.

With `COc1ccc(Br)cc1C1C2C(=O)N(c3ccc(Br)cc3)C(=O)C2C2(C(=O)O)CC(OCc3ccccc3)CN12` (stereo not drawn) [TCMDC-139264], the “% Inhibition” value is reported as 14.59%.

Regarding `CCOC(=O)C1=C(C)N=c2sc(=Cc3cc(Cl)ccc3O)c(=O)n2C1c1cc(OC)c(OC)cc1Br` (stereo not drawn) [TCMDC-124116], the “% Inhibition” value was determined as 34.65%.

Consider `CN1N=C2c3ccccc3CCC2C1c1ccc(C#N)cc1` (stereo not drawn) [TCMDC-123771], for which the “% Inhibition” value is -59.69%.
